Laboratory results reported in PubChem BioAssay (Tox21).
Results filed as inconclusive are left out. Entries that show only a call come without a potency. Active and inactive are the calls of the source. Unless noted, calls come from the whole dose curve; as a rule, active = well fitted curve in the direction sought with a large enough effect in the repeat runs; inconclusive = weak or mixed curves; inactive = no such curve, though single readings can be large; an effect the other way counts as inactive or inconclusive.

Legend:
[1] = qHTS assay for small molecule agonists of the p53 signaling pathway (AID 651631; calls by dose curve; note: nearly all actives have a fitted effect of over 15% in size; note: potency is the fitted concentration of half-maximal effect)
Procedure, shortened: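 We treat p53RE-bla HCT-116 cells with compounds for 16 h at 37 °C, add LiveBLAzer B/G FRET substrate for 2 h at room temperature, and measure fluorescence intensity.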

[2] = qHTS assay for small molecules that induce genotoxicity in human embryonic kidney cells expressing luciferase-tagged ATAD5 (AID 651632); note: nearly all actives have a fitted effect of over 15% in size; note: potency is the fitted concentration of half-maximal effect
Procedure, shortened: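 Cells were seeded at 2,000 per well, dosed with compound, and incubated 16 hr at 37C in 5% CO2. Luciferase activity was then quantified after a 30 min room-temperature incubation with Amplite.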

[3] = qHTS assay for small molecule agonists of the p53 signaling pathway - cell viability (AID 651633; calls by dose curve; note: nearly all actives have a fitted effect of over 30% in size; note: potency is the fitted concentration of half-maximal effect)
Procedure, shortened: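 p53RE-bla cells were treated with compound for 16 hours at 37 C. Cytotoxicity was then measured as CellTiter-Glo luminescence after 30 min at room temperature.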

[4] = qHTS assay for small molecule disruptors of the mitochondrial membrane potential - cell viability (AID 720634; calls by dose curve;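 note: human HepG2 liver cancer cells; nearly all actives have a fitted effect of over 20% in size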)
Procedure, shortened: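 Cytotoxicity was measured by ATP quantitation in HepG2 wells that had first been treated with compound for 1 hr and stained with m-MPI dye; CellTiter-Glo incubation was 30 min at room temperature.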

[5] = qHTS assay for small molecule disruptors of the mitochondrial membrane potential (AID 720635); note: potency is the fitted concentration of half-maximal effect
Procedure, shortened: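 HepG2 cells exposed to compound 1 hr at 37C, then Mito-MPS dye 30 min. Ratio read of aggregate (540/590 nm) versus monomer (490/535 nm) fluorescence.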

[6] = qHTS assay to test for compound auto fluorescence at 590 nm (red) in HepG2 cells (AID 720674)
Procedure, shortened: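 HepG2 cells, 2,000 per well in MEM with 10% FBS, attached overnight at 37 C, then got 23 nL compound or DMSO. After 1 hr at 37 C, 5% CO2, red fluorescence was read at 540/590 nm against Rose Bengal sodium as reference.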

[7] = qHTS assay to test for compound auto fluorescence at 535 nm (green) in HepG2 cells (AID 720675)
[8] = qHTS assay to test for compound auto fluorescence at 460 nm (blue) in HEK293 cells (AID 720678)
Procedure, shortened: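 Measured: blue fluorescence (Ex 405/Em 460 nm) of compound-treated HEK293 cells, incubated overnight at 37C with 5% CO2 and scaled to triamterene equivalents.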

[9] = qHTS assay to test for compound auto fluorescence at 590 nm (red) in HEK293 cells (AID 720679)
Procedure, shortened: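 Using HEK293 cells at 2,000 per well, the screen added 23 nL of each compound after cell attachment and incubated overnight (37C, 5% CO2). The plate reader then captured red-label fluorescence, Ex/Em 540/590nm.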

[10] = qHTS assay to test for compound auto fluorescence at 535 nm (green) in HEK293 cells (AID 720680)
[11] = qHTS assay to test for compound auto fluorescence at 460 nm (blue) in HEK293 cell free culture (AID 720681)
Procedure, shortened: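 Compounds were added to cell-free DMEM with 10% FBS and fluorescence read directly. The blue channel used 405 nm excitation and 460 nm emission, with triamterene as the reference fluorophore.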

[12] = qHTS assay to test for compound auto fluorescence at 535 nm (green) in HEK293 cell free culture (AID 720682)
Procedure, shortened: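 Green-channel intensity (Ex/Em 485/535 nm) was recorded from compound-treated wells containing only DMEM with 10% FBS. Fluorescein provided the equivalency standard.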

[13] = qHTS assay to test for compound auto fluorescence at 590 nm (red) in HEK293 cell free culture (AID 720683)
Procedure, shortened: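 Cell-free wells of DMEM with 10% FBS received compound, and intrinsic fluorescence was read at excitation/emission 540/590 nm. Values expressed as equivalence to Rose Bengal sodium.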

[14] = qHTS assay to test for compound auto fluorescence at 590 nm (red) in HepG2 cell free culture (AID 720684)
Procedure, shortened: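 Auto fluorescence equivalency versus Rose Bengal sodium, red channel Ex/Em 540/590 nm; compounds in cell-free MEM/10% FBS; DMSO vehicle control.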

[15] = qHTS assay to test for compound auto fluorescence at 460 nm (blue) in HepG2 cell free culture (AID 720685)
Procedure, shortened: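 Cell-free plates of MEM plus 10% FBS received 23 nL compound or DMSO vehicle; blue-channel (405/460 nm) intensity scored against triamterene as reference fluorophore.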

[16] = qHTS assay to test for compound auto fluorescence at 460 nm (blue) in HepG2 cells (AID 720687)
Procedure, shortened: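 HepG2 cells in MEM with 10% FBS, attached overnight at 37 C, were exposed to compound or DMSO for 1 hr at 37 C, 5% CO2. Blue fluorescence was read at 405/460 nm, with triamterene as reference fluorophore.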

[17] = biological target: Glucocorticoid receptor (Homo sapiens) (UniProt P04150); test: qHTS assay to identify small molecule agonists of the glucocorticoid receptor (GR) signaling pathway (AID 720691; active = well fitted activation curve with a large enough effect in the signal ratio in the repeat runs, not every such curve was filed as active; the % refers to the signal ratio); settings: GR-bla HeLa, beta-lactamase reporter ratio, 18 h; activation: at 62.4 µM (top of the series)
Procedure, shortened: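 Steps: seed GR-bla HeLa cells, incubate 4 h at 37 C/5% CO2; pin-transfer DMSO-dissolved compounds; incubate 18 h at 37 C; add LiveBLAzer B/G FRET substrate; after 2 h at room temperature, measure fluorescence.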

[18] = qHTS assay to test for compound auto fluorescence at 535 nm (green) in HepG2 cell free culture (AID 720686)
[19] = qHTS assay for small molecules that induce genotoxicity in human embryonic kidney cells expressing luciferase-tagged ATAD5 - cell viability (AID 651634; calls by dose curve; note: nearly all actives have a fitted effect of over 25% in size; note: potency is the fitted concentration of half-maximal effect)
Procedure, shortened: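 Cells (HEK293T, luciferase-tagged ATAD5) are seeded at 2,000 per well, dosed with compound or DMSO vehicle, and incubated 15.5 hr at 37C and 5% CO2. CellTiter-Fluor is added for 30 min before fluorescence is measured.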

[20] = biological target: Glucocorticoid receptor (Homo sapiens) (UniProt P04150); test: qHTS assay to identify small molecule antagonists of the glucocorticoid receptor (GR) signaling pathway (AID 720692; active = well fitted inhibition curve with a large enough effect in the signal ratio in the repeat runs, not every such curve was filed as active; the % refers to the signal ratio)
Procedure, shortened: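 Antagonism was scored as loss of dexamethasone-driven (5 nM final) reporter signal in HeLa cells bearing a glucocorticoid response element–beta-lactamase construct, after 18 h compound exposure at 37 C and 2 h FRET substrate loading.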

Glucocorticoid receptor (Homo sapiens), sequence (P04150 whole entry, looked up): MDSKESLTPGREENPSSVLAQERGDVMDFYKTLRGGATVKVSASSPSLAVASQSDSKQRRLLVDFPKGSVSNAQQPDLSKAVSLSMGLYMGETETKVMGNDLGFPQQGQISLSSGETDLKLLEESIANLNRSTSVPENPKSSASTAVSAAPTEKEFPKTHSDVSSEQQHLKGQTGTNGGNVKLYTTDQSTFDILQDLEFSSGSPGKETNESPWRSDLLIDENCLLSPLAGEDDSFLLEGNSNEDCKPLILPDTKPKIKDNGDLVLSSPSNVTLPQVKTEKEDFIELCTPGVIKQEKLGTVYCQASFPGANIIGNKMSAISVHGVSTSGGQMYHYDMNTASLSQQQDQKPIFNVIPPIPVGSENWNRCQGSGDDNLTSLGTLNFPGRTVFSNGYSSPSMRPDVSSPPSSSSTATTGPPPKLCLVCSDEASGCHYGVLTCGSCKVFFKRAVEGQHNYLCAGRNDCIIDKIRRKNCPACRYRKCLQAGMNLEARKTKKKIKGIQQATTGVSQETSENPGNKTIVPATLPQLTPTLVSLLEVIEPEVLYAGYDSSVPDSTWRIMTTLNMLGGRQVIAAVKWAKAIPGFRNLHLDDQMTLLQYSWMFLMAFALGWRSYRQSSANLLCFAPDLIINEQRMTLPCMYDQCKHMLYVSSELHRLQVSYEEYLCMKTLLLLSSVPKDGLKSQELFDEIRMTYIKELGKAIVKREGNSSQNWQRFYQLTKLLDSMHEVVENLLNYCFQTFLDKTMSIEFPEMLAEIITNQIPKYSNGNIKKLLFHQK

Structure (SMILES)	Potency [1]	Potency [2]	Potency [3]	Potency [4]	Potency [5]	outcome [6]	Potency [7]	Potency [8]	outcome [9]	outcome [10]	Potency [11]	outcome [12]	outcome [13]	outcome [14]	Potency [15]	Potency [16]	Potency [17]	Potency [18]	Potency [19]	Potency [20]
CC(CNC(=O)c1cccnc1)NC(=O)c1cccnc1 (configuration not stated)	inactive	inactive	inactive	inactive	inactive	inactive	inactive	inactive	inactive	inactive	inactive	inactive	inactive	inactive	inactive	inactive	inactive			
CC1(C)S[C@@H]2[C@H](NC(=O)[C@H](N)c3ccc(O)cc3)C(=O)N2[C@H]1C(=O)O	inactive	inactive	inactive	inactive	inactive	inactive	inactive		inactive			inactive	inactive	inactive		inactive		inactive		
CCCOC(=O)c1ccc(O)cc1	inactive	inactive	inactive			inactive	inactive	inactive	inactive	inactive	inactive	inactive	inactive	inactive	inactive	inactive	inactive	inactive	inactive	
C=C(Nc1ccc(OCC)cc1)Nc1ccc(OCC)cc1	inactive	inactive	inactive	inactive		inactive	inactive	inactive	inactive	inactive	inactive	inactive	inactive	inactive	inactive	inactive		inactive	inactive	
CC(C)(COP(=O)(O)OP(=O)(O)OC[C@H]1O[C@@H](n2cnc3c(N)ncnc32)[C@H](O)[C@@H]1OP(=O)(O)O)C(O)C(=O)NCCC(=O)NCCS (some centres not stated)	inactive	inactive	inactive	inactive	inactive	inactive	inactive	inactive	inactive	inactive	inactive	inactive	inactive	inactive	inactive	inactive		inactive		
CC(C)C[C@H](NC(=O)[C@@H](COC(C)(C)C)NC(=O)[C@H](Cc1ccc(O)cc1)NC(=O)[C@H](CO)NC(=O)[C@H](Cc1c[nH]c2ccccc12)NC(=O)[C@H](Cc1cnc[nH]1)NC(=O)[C@@H]1CCC(=O)N1)C(=O)N[C@@H](CCCN=C(N)N)C(=O)N1CCC[C@H]1C(=O)NNC(N)=O	inactive	inactive	inactive	inactive	inactive	inactive	inactive	inactive	inactive	inactive	inactive	inactive	inactive	inactive	inactive	inactive	inactive			inactive
O=C1CCC/C=C\CCCCCCCCCC1	inactive	inactive	inactive	inactive	68.6 µM (active)	inactive	inactive	inactive	inactive	inactive	inactive	inactive	inactive	inactive	inactive	inactive		inactive		
CN[C@@H]1[C@@H](O[C@H]2O[C@H](CO)[C@@H](N)[C@H](O)[C@H]2O)O[C@H]2C[C@@H](N)[C@@H](O[C@H]3[C@H](O)[C@@H](O)[C@H](N)C[C@@H]3N)O[C@@H]2[C@@H]1O	inactive	inactive	inactive	inactive			inactive	inactive		inactive	inactive	inactive	inactive	inactive	inactive	inactive	inactive	inactive	inactive	inactive
O=C[C@H](O)[C@@H](O)[C@@H](O)[C@H](O)CO	inactive	inactive	inactive	inactive		inactive	inactive	inactive	inactive	inactive	inactive		inactive	inactive	inactive	inactive	inactive	inactive	inactive	inactive
Cc1cc(=O)c(C(=O)N[C@@H](C(=O)N[C@@H]2C(=O)N3C(C(=O)O)=C(CSc4nnnn4C)CS[C@H]23)c2ccc(O)cc2)c[nH]1	inactive	inactive	inactive	inactive		inactive	inactive	inactive	inactive	inactive	inactive	inactive	inactive	inactive	inactive		inactive	inactive	inactive	inactive
COc1ccc(/C=C/C(=O)Nc2ccccc2C(=O)O)cc1OC	inactive	1.19 µM (active)	inactive	inactive		inactive	inactive	inactive	inactive	inactive	inactive	inactive	inactive	inactive	inactive	inactive	inactive	inactive	inactive	
O=C1[O][Bi][O]c2ccccc21	inactive	inactive	inactive	inactive	inactive							inactive							inactive	
O=C(O)Cc1nn(Cc2ccc(Br)cc2F)c(=O)c2ccccc12	inactive	inactive	inactive	inactive	inactive		inactive	inactive		inactive	inactive		inactive	inactive	inactive			inactive	inactive	
CC(C)[N+]1(C)[C@@H]2CC[C@H]1CC(OC(=O)C(CO)c1ccccc1)C2 (some centres not stated)	inactive	inactive	inactive	inactive	inactive	inactive	inactive	inactive	inactive	inactive	inactive	inactive	inactive	inactive	inactive	inactive	inactive	inactive		
O=C(O)CCCC/C=C(\c1ccccc1)c1cccnc1	inactive	inactive	inactive	inactive	inactive	inactive	inactive	inactive		inactive	inactive	inactive	inactive	inactive	inactive	inactive		inactive		
Cc1cc(Br)ccc1NC(=O)CCl	8.63 µM (active)	inactive	43.3 µM (active)	inactive		inactive	inactive	inactive	inactive		inactive		inactive	inactive	inactive	inactive	inactive	inactive	54.5 µM (active)	
O=P(O)(O)CP(=O)(O)O	inactive	inactive	inactive	inactive	inactive	inactive	inactive	inactive	inactive	inactive	inactive	inactive	inactive	inactive	inactive		inactive	inactive		
Nc1nc(NC2CC2)c2ncn([C@@H]3C=C[C@@H](CO)C3)c2n1	inactive	13.3 µM (active)	inactive	inactive	inactive		inactive	inactive		inactive	inactive	inactive	inactive	inactive	inactive	inactive	inactive	inactive	inactive	inactive
N#Cc1c(N(CC(=O)O)CC(=O)O)sc(C(=O)O)c1CC(=O)O	inactive	inactive	inactive	inactive	inactive	inactive	inactive	inactive	inactive	inactive	inactive	inactive	inactive	inactive	inactive	inactive				
CC(=O)O[C@H]1C[C@@H]2CC[C@@H]3[C@H](CC[C@@]4(C)[C@H]3C[C@H]([N+]3(C)CCCCC3)[C@@H]4OC(C)=O)[C@@]2(C)C[C@@H]1[N+]1(C)CCCCC1	inactive	inactive	inactive	inactive			inactive	inactive	inactive	inactive	inactive	inactive	inactive	inactive	inactive	inactive	inactive	inactive	inactive	inactive
CNC(=O)OCc1cccc(COC(=O)NC)n1	inactive	inactive	inactive	inactive	inactive		inactive	inactive	inactive	inactive	inactive	inactive	inactive	inactive	inactive	inactive	inactive	inactive		inactive
COc1ccc(/C=N/NC(=O)c2ccncc2)c(C(=O)O)c1OC	inactive	inactive	inactive	inactive	inactive	inactive	inactive	inactive	inactive	inactive	inactive		inactive	inactive	inactive	inactive	inactive	inactive		
N[C@@H](Cc1cnc[nH]1)C(=O)O	inactive	inactive	inactive	inactive		inactive	inactive	inactive	inactive		inactive	inactive	inactive	inactive	inactive	inactive	inactive	inactive	inactive	inactive
CC1CCCC(C)N1NC(=O)c1ccc(Cl)c(S(N)(=O)=O)c1 (configuration not stated)	inactive	inactive	inactive	inactive	inactive	inactive	inactive	inactive	inactive	inactive	inactive	inactive	inactive	inactive	inactive	inactive	inactive	inactive		inactive
CC[N+](CC)(CC)CCC(O)(c1ccccc1)C1CCCCC1 (configuration not stated)	inactive	inactive	inactive	inactive	inactive	inactive	inactive	inactive	inactive		inactive	inactive	inactive	inactive	inactive	inactive	inactive	inactive		inactive
COC(=O)C(CN)c1c[nH]c2ccc(OC)cc12 (configuration not stated)	inactive	inactive	inactive	inactive	inactive	inactive	inactive	inactive	inactive	inactive	inactive	inactive	inactive	inactive	inactive	inactive		inactive		
O=C(O)c1ccc(NC2OC[C@@H](O)[C@H](O)[C@H]2O)cc1 (some centres not stated)	inactive	inactive	inactive	inactive	inactive	inactive	inactive	inactive	inactive	inactive	inactive	inactive	inactive	inactive	inactive	inactive	inactive	inactive		
